Only some compounds are listed: those with a hit (about 0.72% of all), similar ones and a draw of the others.
Neddyl block: inhibitors of cullin neddylation, primary screen, biochemical, TR-FRET, uHTS, NAE and Ubc12. NEDD8-conjugating enzyme Ubc12 (Homo sapiens) + NEDD8-activating enzyme E1 regulatory …. calls only at 25 µM. 0.58% of 360,000 active. AID 651699, 2012; in the data active = inhibition above about 36%
Target sequence (P61081 whole entry, looked up): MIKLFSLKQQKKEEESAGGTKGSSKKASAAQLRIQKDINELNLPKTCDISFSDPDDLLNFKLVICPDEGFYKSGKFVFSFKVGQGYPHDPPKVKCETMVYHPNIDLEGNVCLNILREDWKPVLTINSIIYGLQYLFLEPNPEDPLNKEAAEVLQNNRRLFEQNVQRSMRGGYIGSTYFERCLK
Target sequence (Q13564 whole entry, looked up): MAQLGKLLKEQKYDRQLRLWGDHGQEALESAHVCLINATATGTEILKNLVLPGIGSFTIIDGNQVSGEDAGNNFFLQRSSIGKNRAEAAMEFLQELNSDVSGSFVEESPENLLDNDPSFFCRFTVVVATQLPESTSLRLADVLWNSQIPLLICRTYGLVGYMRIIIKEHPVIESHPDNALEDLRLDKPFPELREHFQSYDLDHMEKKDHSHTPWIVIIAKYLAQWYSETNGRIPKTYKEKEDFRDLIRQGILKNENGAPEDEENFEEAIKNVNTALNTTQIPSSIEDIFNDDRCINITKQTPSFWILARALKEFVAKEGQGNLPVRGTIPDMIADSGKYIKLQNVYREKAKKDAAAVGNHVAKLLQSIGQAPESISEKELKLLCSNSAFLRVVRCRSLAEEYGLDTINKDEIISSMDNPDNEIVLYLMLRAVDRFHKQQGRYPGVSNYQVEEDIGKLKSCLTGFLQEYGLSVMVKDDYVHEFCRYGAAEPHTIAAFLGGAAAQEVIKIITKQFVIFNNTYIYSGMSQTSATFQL
PKA-R1A activ: activators of PKA-R1A holoenzyme, primary screen, biochemical, fluorescence polarization, Cy5-IP20, bovine R1A, mouse PKAc; cAMP-dependent protein kinase type I-alpha regulatory subunit (Bos taurus) + …; PKA-R1A dissociation; scaled: DMSO 0%, 113 µM cGMP 100%; activation, % at 11.4 µM; 0.083% of 340,000 active;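 active = percent activation above the mean of all tested compounds plus 3 SD, cut at about 19% in these data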;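 also: higher means more PKAc released from R1A so a rise in polarization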
PolyA inh: polyadenylation inhibitors in yeast reporter cells, primary screen, luminescence, S. cerevisiae; 0.02% of 300,000 active; activity score, % at 12 µM; S. cerevisiae SKY197-pL101 polyadenylation reporter, beta-gal luminescence; efflux-impaired pdr1/pdr3 knockout yeast; score 100 = 6 SD above DMSO;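 active = lowest replicate activity score at least 50, where 100 means six control SD above control mean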;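 also: yeast exposed to compound for 9 h at 30 °C; higher score means more reporter readthrough which indicates perturbed polyadenylation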
PKA-R2B activ: activators of PKA-R2B holoenzyme, primary screen, biochemical, fluorescence polarization, Cy5-IP20, human. cAMP-dependent protein kinase catalytic subunit beta (Homo sapiens) + cAMP-dependent …. PKA-R2B holoenzyme dissociation; R2B truncated from residue 108, S112A mutant; 0% DMSO only, 100% 113 µM cGMP. activation, % at 11.4 µM. 0.079% of 340,000 active. AID 504700, 2011;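 active = activation above a cutoff set at the mean over all compounds plus 3 SD, cut at about 18% in these data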;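 also: higher means more holoenzyme dissociation and a rise in polarization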
R2B FP artifact: fluorescence polarization artefacts, biochemical, artefact control for PKA-R2B activator project. 6% of 270 active. FP artifact counterscreen. shares compounds with PKA-R2B activ. activation, % at 11.4 µM; in the data active = activation above about 20%;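 also: Cy5 labelled IP20 peptide probe with compound but no PKA protein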
PKA-R2B act conf: activators of PKA-R2B holoenzyme, confirmation, biochemical, fluorescence polarization, human. shares compounds with PKA-R2B activ. PKA-R2B complex, activation. 9% of 270 active. activation, % at 11.4 µM; in the data active = activation above about 19%
Large screens that a line does not name were inactive (follow-up assays come after a bar, where shown).

O=C(N/N=C/c1c(F)cccc1Cl)c1cc(C2CC2)[nH]n1	none
C[C@@]12CCC=C[C@H]1[C@H](c1ccccc1Br)N(Cc1ccccc1)C2=O	none (no result: PolyA inh) | R2B FP artifact inactive | PKA-R2B act conf inactive
Cc1ccc(-c2nc(CNC(=O)c3cc(C)on3)cs2)cc1	none
O=C(O)c1sccc1SCc1ccc(Cl)cc1Cl	PKA-R2B activ 23 | R2B FP artifact inactive | PKA-R2B act conf inactive
CCCN(CC(=O)Nc1ccccc1C)C(=O)c1ccc(=O)n(Cc2ccccc2)n1	none
Brc1ccc2cccnc2c1	PKA-R2B activ 23 | R2B FP artifact inactive | PKA-R2B act conf inactive
CCN(CC)c1ccc(NC(=O)Cn2c(C(C)NC(=O)c3ccccc3)nc3ccccc32)cc1 (stereo not given)	PKA-R2B activ 19 | R2B FP artifact inactive | PKA-R2B act conf inactive
Cc1nnc2ccc(N3CCCCC3)nn12	none
COc1ccc(Nc2nc(N)c([N+](=O)[O-])c(NC3CCCCC3)n2)cc1	none
Cc1nc2scc(C)n2c(=O)c1S(=O)(=O)Nc1ccc(F)cc1	PKA-R2B activ 22 | R2B FP artifact inactive | PKA-R2B act conf inactive
Cc1ccccc1N1CCN(S(=O)(=O)C[C@]23CCC(CC2NC(=O)[C@@H](N)CCS(C)(=O)=O)C3(C)C)CC1 (stereo not given in full)	PKA-R2B activ 19 (no result: PolyA inh) | R2B FP artifact inactive | PKA-R2B act conf inactive
O=C(CSc1ncn[nH]1)N1N=C2/C(=C/c3ccccc3)CCCC2C1c1ccccc1 (stereo not given)	none
O=C(CSc1ccccc1)N/N=C/c1ccccc1O	none
O=C(N/N=C/c1cc(O)ccc1[N+](=O)[O-])c1ccc2c(c1)OCCO2	PKA-R2B activ 19 | R2B FP artifact inactive | PKA-R2B act conf inactive
Cc1ccc(OCc2cc(C(=O)NC(C)Cc3cnccn3)no2)cc1C (stereo not given)	PKA-R2B activ 21 | R2B FP artifact inactive | PKA-R2B act conf inactive
Nc1nnc(-c2ccccc2Cl)s1	none
O=S(=O)(c1ccc2c(c1)OCCO2)N1CCC(c2nc3ccc(Cl)cc3[nH]2)CC1	none
COc1ccccc1CN1CCN(Cc2ccc3ccccc3c2)CC1	none
CCCc1cc(=O)n2[nH]c(NCc3ccccc3F)nc2n1	none
COc1ccc(OC)c(S(=O)(=O)Nc2cc(C)on2)c1	none
COc1cccc(N(C(=O)c2snc(C(N)=O)c2N)C(C(=O)NCC2CCCO2)c2ccc(C)o2)c1 (stereo not given)	none
O=C(CSC1=NCCS1)N1CCCC1	PKA-R2B activ 22 | R2B FP artifact inactive | PKA-R2B act conf inactive
Cc1cnc(NC(=O)CC2OC(=O)c3ccccc32)s1 (stereo not given)	PKA-R2B activ 19 (no result: PolyA inh) | R2B FP artifact inactive | PKA-R2B act conf inactive
CCOC(=O)C1CCN(C(=O)C(C)Sc2nnc3ccccn23)CC1 (stereo not given)	none (no result: PolyA inh)
CCOc1ccccc1NC(=O)C(OC(=O)c1ccc(CC)cc1)c1ccccc1 (stereo not given)	PKA-R2B activ 19 | R2B FP artifact inactive | PKA-R2B act conf inactive
COc1ccc(C(CNC(=O)c2ccco2)N2CCOCC2)cc1 (stereo not given)	none (no result: PolyA inh)
Cc1cccc(/C=N/NC(=O)c2cc(Br)ccc2OCc2ccccc2)n1	PKA-R2B activ 19 | R2B FP artifact inactive | PKA-R2B act conf inactive
CCn1c(SCc2nc3scc(-c4ccccc4)c3c(=O)[nH]2)nnc1-c1ccc(Cl)cc1	PKA-R2B activ 20 | R2B FP artifact inactive | PKA-R2B act conf inactive
CCc1nnc(NC(=O)CCC(=O)N2CCN(Cc3ccc(OC)c(F)c3)CC2)s1	none
COc1cccc(-c2noc(-c3ccc(Br)o3)n2)c1	none (no result: PolyA inh)
O=C1C2=C(SCCS2)C(=O)N1c1ccccc1	PKA-R2B activ 24 | R2B FP artifact inactive | PKA-R2B act conf inactive
CSc1ccc(S(=O)(=O)NCC(=O)OC(C)C(=O)NCc2ccccc2)cc1[N+](=O)[O-] (stereo not given)	none
O=C1CC2(CCCC2)CC(=O)N1CCCCN1CCN(c2ncccn2)CC1	PKA-R2B activ 23 | R2B FP artifact inactive | PKA-R2B act conf inactive
Cc1nc(CCNC(=O)CC2C(=O)NCCN2Cc2ccoc2)nc2c1CCCC2 (stereo not given)	PKA-R2B activ 23 | R2B FP artifact inactive | PKA-R2B act conf inactive
COc1ccc(OC)c(C(=O)c2coc3ccc(OC(C)=O)cc23)c1	PKA-R2B activ 21 | R2B FP artifact inactive | PKA-R2B act conf inactive
CCOC(=O)C1(Cc2ccccc2Cl)CCN(Cc2csc(C(C)=O)c2)CC1	none
COc1ccc(CSc2nc3ccccc3c(=O)n2CCCN2CCOCC2)cc1F	none
O=S(=O)(c1ccc2c(c1)OCCO2)N1CCC(c2nc3ccccc3[nH]2)CC1	PKA-R2B activ 19 | R2B FP artifact inactive | PKA-R2B act conf inactive
O=C1CSCC(=O)N1c1ccccc1	none
CCCN(C)C[C@@H]1Oc2ncc(Br)cc2C(=O)N([C@@H](C)CO)C[C@H]1C	PKA-R2B activ 20 (no result: PolyA inh) | R2B FP artifact inactive | PKA-R2B act conf inactive
COC(=O)c1c[nH]n2c(=O)cc(CCl)nc12	PKA-R2B activ 20 | R2B FP artifact inactive | PKA-R2B act conf inactive
CC(C)CSc1ccc(S(=O)(=O)NCC(=O)O)cc1[N+](=O)[O-]	PKA-R2B activ 19 (no result: PolyA inh) | R2B FP artifact inactive | PKA-R2B act conf inactive
O=C(Cc1ccc(Cl)cc1Cl)NC1CCCCCC1	PKA-R2B activ 23 | R2B FP artifact inactive | PKA-R2B act conf inactive
O=C(NC1CCCCC1)c1cc(S(=O)(=O)N2CCN(c3ccccc3)CC2)ccc1Cl	PKA-R2B activ 20 (no result: PolyA inh) | R2B FP artifact inactive | PKA-R2B act conf inactive
O=C(OCc1ccc(F)cc1)c1cc(=O)c2ccccc2o1	PKA-R2B activ 21 | R2B FP artifact inactive | PKA-R2B act conf inactive
Cc1ccc(S(=O)(=O)NC(C)(C)C)cc1C(=O)OCC(=O)N1CCCC1=O	PKA-R2B activ 20 | R2B FP artifact inactive | PKA-R2B act conf inactive
Cc1cccc(CC(C)NC(=O)c2cc(COc3ccc(C)c(C)c3)on2)n1 (stereo not given)	none
CCCc1cc(=O)n2[nH]c(NCc3c(Cl)cccc3Cl)nc2n1	PKA-R2B activ 24 | R2B FP artifact 22 | PKA-R2B act conf inactive
COc1ccc(CN2CCN(Cc3ccc4ccccc4c3)CC2)cc1OC	PKA-R2B activ 23 | R2B FP artifact inactive | PKA-R2B act conf inactive
